Test systems include T-47D breast; BT-549 breast; MDA-MB-435 melanoma; SW-620 colon; MCF7 breast; HCT-116 colon; HCC-2998 colon; KM12 colon.
Holding throughout (assay): NCI-60 one-dose screen, 48 h (100 = growth as untreated, 0 = no growth, -100 = all killed)
What all share (settings): 10 µM unless noted

About 83,000 compounds went through this panel and 20% of them were active in at least one assay; those are over-represented in the sample as a whole.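 In brief: 96-well plates, 48 h treatment, single concentration, percent growth endpoint.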 A number with no mark means an inactive call. Calls of active or inactive are those of the source. How the source made its calls: active means growth percent below 10; inactive means the rest.

For `CC1=C/C(=C(\c2cc(C)c(O)c(C(=O)O)c2)c2c(Cl)cccc2Cl)C=C(C(=O)O)C1=O`, the growth in the test with T-47D breast is 98.3%; with BT-549 breast it was 99.3%; in the test with MDA-MB-435 melanoma, 108%; in the test with SW-620 colon, 110%; in the test on MCF7 breast, 92.7%; with HCT-116 colon, 105%. The growth in the test on HCC-2998 colon is 110%; with KM12 colon it was 103%.

`Cc1nc(-c2ccccc2)sc1CC#N`: the growth in the test with T-47D breast was 103%; in the test with BT-549 breast it was 113%; in the test with MDA-MB-435 melanoma, 105%; in the test on SW-620 colon it was 103%; in the test on MCF7 breast it was 102%; in the test with HCT-116 colon, 108%. Also, the growth was 109% in the test on HCC-2998 colon and 107% with KM12 colon.

Consider `Cc1cc(NN=C(c2ccc(O)cc2)c2ccc(O)cc2)c([N+](=O)[O-])cc1[N+](=O)[O-]`, for which the growth was 33.1% in the test on T-47D breast; 90.8% in the test with BT-549 breast; 47.5% in the test with MDA-MB-435 melanoma; 71.4% in the test on SW-620 colon; 32% in the test on MCF7 breast; 28.6% in the test on HCT-116 colon. Further, the growth was 61.9% in the test on HCC-2998 colon and 37.7% in the test with KM12 colon.

On to `c1ccc(-c2nc(N3CCCNCC3)c3nc(-c4ccccc4)oc3n2)cc1`, for which the growth in the test with T-47D breast is 46.9%; in the test with BT-549 breast, 95.3%; with MDA-MB-435 melanoma, -85.7% (active); in the test on SW-620 colon, -77.1% (active); with MCF7 breast, -66.7% (active); with HCT-116 colon, -74.8% (active). Further, the growth with HCC-2998 colon is -88.7% (active); in the test on KM12 colon it was -74.7% (active).

Turning to `O=C(NNc1ccc(-c2ccccc2)nn1)c1ccc(F)cc1`, the growth was 88.7% in the test on T-47D breast; 95.1% in the test on BT-549 breast; 100% in the test on MDA-MB-435 melanoma; 100% with SW-620 colon; 91% in the test on MCF7 breast; 103% in the test on HCT-116 colon. The growth in the test with HCC-2998 colon and with KM12 colon was 102% each time.

As to `c1ccc(-c2nnc(-c3c[nH]c4ncccc34)s2)cc1`, the growth with T-47D breast is 40.5%; in the test with BT-549 breast, 95.3%; in the test on MDA-MB-435 melanoma, 94.8%; with SW-620 colon it was 104%; in the test with MCF7 breast, 54.1%; with HCT-116 colon it was 91%. In addition, the growth was 111% in the test with HCC-2998 colon and 93.2% with KM12 colon.

Turning to `COc1ncc(-c2ccc3nccc(C#CCCCCC(=O)O)c3c2)cc1NS(=O)(=O)c1ccc(F)cc1F`, the growth in the test with T-47D breast was -18.1% (active); in the test on BT-549 breast, 4.54% (active); with MDA-MB-435 melanoma, 29.5%; in the test on SW-620 colon, 50.7%; with MCF7 breast it was 6.95% (active); in the test with HCT-116 colon it was 41.1%. In addition, the growth is 29.4% in the test on HCC-2998 colon and 41.6% in the test with KM12 colon.

With `N#CC1C(=O)NC(c2ccccc2[N+](=O)[O-])c2sc3c(F)cccc3c21` (configuration not stated), the growth in the test with T-47D breast was 2.51% (active); in the test on BT-549 breast, 89.2%; in the test on MDA-MB-435 melanoma it was 102%; in the test on SW-620 colon it was 21.9%; in the test on MCF7 breast, 23.4%; in the test with HCT-116 colon it was 11%. Moreover, the growth is 93.8% in the test with HCC-2998 colon and 91.4% with KM12 colon.

With `CCCCCCCCN(CCCCCCCC)CC(O)c1ccc(Cl)c(C)c1Cl` (configuration not stated), the growth is 75.9% with T-47D breast; 117% with BT-549 breast; 91.4% in the test on MDA-MB-435 melanoma; 44.5% in the test with SW-620 colon; 90.4% in the test with MCF7 breast; 63.5% in the test on HCT-116 colon. In addition, the growth with HCC-2998 colon is 85.3%; in the test with KM12 colon, 79.6%.

Regarding `CCCCCN(CCCCC)CCCCCCCCN1CCCc2ccccc21`, the growth is 108% in the test with T-47D breast; 88.6% in the test on BT-549 breast; 87.9% in the test with MDA-MB-435 melanoma; 82.8% with SW-620 colon; 101% in the test with MCF7 breast; 64.8% with HCT-116 colon. In addition, the growth with HCC-2998 colon was 74.8%; in the test on KM12 colon, 73.4%.

Take `N#C/C(C(=O)c1ccccc1)=C1/C(=O)Nc2ccc(F)cc21`: the growth in the test with T-47D breast was 80.5%; with BT-549 breast it was 102%; in the test with MDA-MB-435 melanoma, 107%; in the test with SW-620 colon, 101%; in the test on MCF7 breast, 96.4%; with HCT-116 colon it was 103%. Moreover, the growth was 104% in the test on HCC-2998 colon and 109% in the test with KM12 colon.

In the case of `COc1ccc(C(=O)CSc2nnc(-c3cc(-c4ccccc4)nc4ccccc34)o2)cc1`, the growth was 108% in the test on T-47D breast; 105% with BT-549 breast; 106% in the test with MDA-MB-435 melanoma; 107% in the test with SW-620 colon; 103% with MCF7 breast; 101% in the test with HCT-116 colon. Moreover, the growth is 118% in the test on HCC-2998 colon and 105% in the test with KM12 colon.

For the compound `CCCC[C@@H](C=O)NC(=O)[C@H](CC(C)C)NC(=O)[C@H](CC(C)C)NC(=O)OCc1ccccc1`, the growth was -42.7% (active) with T-47D breast; -70.3% (active) in the test on BT-549 breast; -4.11% (active) with MDA-MB-435 melanoma; -34.6% (active) in the test with SW-620 colon; 0.513% (active) with MCF7 breast; -58.5% (active) in the test on HCT-116 colon. Moreover, the growth with HCC-2998 colon is -74.1% (active); with KM12 colon, -51.4% (active).

Regarding `N#C/C(C(=O)c1ccccc1)=C1/C(=O)Nc2ccc(Br)cc21`, the growth with T-47D breast is 90.5%; in the test with BT-549 breast, 99.2%; in the test on MDA-MB-435 melanoma, 102%; in the test with SW-620 colon it was 97%; with MCF7 breast, 95.9%; in the test with HCT-116 colon, 99.8%. Moreover, the growth in the test with HCC-2998 colon was 99.7%; in the test with KM12 colon, 105%.

These data come from PubChem BioAssay (NCI).
